DENV2 CPE = inhibitors of DENV2 cytopathic effect, primary screen, cell-based, plate reader, single concentration; DENV2-infected cells, cytopathic effect rescue; CPE inhibition, % at 9.99 µM; actives 1.7% (n = 350,000); AID 651640, 2012; in the data active = CPE inhibition above about 20%, passing the limit was not always enough; tested in BHK-21 cells;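 also: 0% = median of neutral control wells and 100% = median of positive control wells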
ERAP1 inh = human ERAP1 aminopeptidase inhibitors, primary screen, biochemical, single point, plate reader | actives 0.15% (n = 340,000) | recombinant ERAP1, Leu-AMC fluorescence, 60 min | inhibition, % at 10.7 µM | Endoplasmic reticulum aminopeptidase 1 (Homo sapiens), Q9NZ08;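 active = mean replicate inhibition of at least 30%, or all replicates individually reaching that 30% level; inactive = mean below 30% and not every replicate reaching it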;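 also: 0% = neutral control wells and 100% = L-leucinethiol positive control wells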
FGF22 binding = binders of human FGF22 protein, primary screen, FGF22 synaptogenesis inhibitor project, biophysical, thermal shift, single point. Fibroblast growth factor 22 (Homo sapiens), Q9HCT0. recombinant FGF22 thermal shift, SYPRO orange fluorescence; percent of sucrose octasulfate shift, DMSO zero. activity (Tm shift, normalised), % at 9.99 µM. actives 1.5% (n = 340,000). AID 651658, 2012;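 active = mean Tm shift, scaled 0 neutral to 100 positive control, at about 1.3% or above, every replicate too, limit read from the data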
RAD52 inh = RAD52 DNA annealing inhibitors, primary screen, biochemical, FRET, single point, set 2 | recombinant RAD52 DNA annealing, FRET fluorescence | inhibition, % at 18.7 µM | actives 0.46% (n = 360,000);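 active = every replicate showing at least 50% inhibition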
MLL AF4-AF9 inh = inhibitors of AF4 peptide binding to AF9, primary screen, biochemical, AlphaScreen, biotin-AF4 peptide, FLAG-AF9, single point; Protein AF-9 (Homo sapiens), P42568; inhibition, % at 10 µM; actives 0.47% (n = 350,000);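 active = every replicate reaching a set inhibition limit, whatever the replicate mean, cut at about 25% in these data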;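 also: 0% = plate neutral control median and 100% = total signal loss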
Target sequence (P42568 whole entry, looked up): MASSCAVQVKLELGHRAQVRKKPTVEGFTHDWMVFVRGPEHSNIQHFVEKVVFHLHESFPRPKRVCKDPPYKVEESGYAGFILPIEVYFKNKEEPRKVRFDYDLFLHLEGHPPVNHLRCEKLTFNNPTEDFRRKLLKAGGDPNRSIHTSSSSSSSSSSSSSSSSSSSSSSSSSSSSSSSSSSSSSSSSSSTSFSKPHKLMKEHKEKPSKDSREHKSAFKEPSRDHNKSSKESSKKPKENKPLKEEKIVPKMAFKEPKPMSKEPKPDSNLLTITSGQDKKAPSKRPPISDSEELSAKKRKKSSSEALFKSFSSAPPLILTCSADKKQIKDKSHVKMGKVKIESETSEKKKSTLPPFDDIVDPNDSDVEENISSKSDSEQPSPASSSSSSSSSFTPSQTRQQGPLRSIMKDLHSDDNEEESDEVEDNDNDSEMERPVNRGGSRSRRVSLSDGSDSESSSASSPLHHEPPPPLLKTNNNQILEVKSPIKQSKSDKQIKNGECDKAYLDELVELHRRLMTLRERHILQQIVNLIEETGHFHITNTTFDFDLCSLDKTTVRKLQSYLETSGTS
* = called active by the depositor; ? = inconclusive; nt = not tested or not shown; ! = not active in a repeat. Shown are actives, neighbours in structure and some others; about 4% of the full set was active somewhere.

SMILES	DENV2 CPE	ERAP1 inh	FGF22 binding	RAD52 inh	MLL AF4-AF9 inh
C[C@@H]1CN([C@@H](C)CO)C(=O)Cc2cc(N(C)C)ccc2O[C@H]1CN(C)C(=O)Nc1ccccc1	-2	4	0	5	1
C[C@@H]1CN([C@H](C)CO)C(=O)c2cc(NC(=O)CCCCCC(=O)Nc3ccccc3N)ccc2O[C@H]1CN(C)S(=O)(=O)c1cccs1	5	-1	0	6	-3
COc1ccc(CN2CC3(C2)CN(C(=O)CN(C)C)[C@H](CO)c2[nH]c4cc(OC)ccc4c23)cc1	19	4	0	69*	12
C[C@H](CO)N1C[C@H](C)[C@@H](CN(C)Cc2ccc(C(F)(F)F)cc2)OCCCC[C@H](C)Oc2ccc(NC(=O)Cc3ccccc3)cc2C1=O	-3	nt	0	nt	nt
Cc1ccc(S(=O)(=O)N(C)C[C@H]2OCCCC[C@@H](C)Oc3ccc(NS(=O)(=O)c4ccc(Cl)cc4)cc3C(=O)N([C@@H](C)CO)C[C@H]2C)cc1	-6	-1	0	0	-1
Oc1cc(Nc2ccccc2)cc2cccnc12	3	0	0	-17	-2
COc1ccccc1C(=O)Nc1ccc2c(c1)OC[C@@H](C)N(C(C)=O)C[C@@H](C)[C@@H](OC)CN(C)C2=O	4	nt	0	-7	-11
C[C@H](CO)N1C[C@H](C)[C@H](CN(C)C(=O)c2ccccc2)Oc2cc(C3=CCCC3)ccc2S1(=O)=O	27*	-1	0	5	0
Cc1nc2sc(C(=O)OCC(=O)N3c4ccccc4CC3C)c(C)c2c(=O)[nH]1 (stereo not drawn)	-4	-3	43*	-15	0
CC[n+]1c(/C=C/c2ccc(OC)c(OC)c2)ccc2ccccc21	?	16	0	9	0
COc1ccc(NC(=O)N(C)C[C@H]2Oc3ccc(NC(=O)CCCCCC(=O)Nc4ccccc4N)cc3C(=O)N([C@H](C)CO)C[C@@H]2C)cc1	-9	2	0	1	-2
COc1cc(C(=O)NCC(=O)N/N=C/c2cccnc2)cc(OC)c1OC	-3	0	0	-5	45*
Cc1noc(C)c1NC(=O)N(C)C[C@H]1Oc2ccc(NC(=O)Nc3ccc4c(c3)OCO4)cc2CC(=O)N([C@H](C)CO)C[C@H]1C	2	-2	0	2	-12
O=C(CSc1nccc(=O)[nH]1)NN(c1ccccc1)c1ccccc1	3	0	0	4	0
COc1ccc(NC(=O)N[C@H]2CC[C@@H](CCn3cc(-c4ccc(OC)cc4)nn3)O[C@H]2CO)cc1	-2	-1	1	-10	1
CCOC(=O)CNC(=S)N(Cc1cccs1)C1CCCCC1	21*	3	0	-8	-1
CCOCCCNC(=O)/C(C#N)=C/c1cc(C)c(O)c(C)c1	0	1	43*	-13	-1
O=C(C1CC1)N1C[C@@H]2N[C@H](C1)C2c1ccc(/C=C/c2ccccc2)cc1 (stereo partly drawn)	-4	nt	nt	51*!	10
CNC[C@H]1Oc2ccc(NC(=O)Cn3cnnn3)cc2C(=O)N([C@@H](C)CO)C[C@H]1C	32*	1	0	-25	-2
CC(C)NC(=O)N1CC2(C1)[C@@H](c1ccccc1)[C@H](CO)N2C(=O)C1CCC1	7	0	nt	12	-2
C[C@H]1CN([C@@H](C)CO)S(=O)(=O)c2ccc(C#Cc3ccccc3)cc2O[C@H]1CN(C)CC1CC1	35*	-4	0	0	11
Cc1cc(C)n(-c2ccc(NC(=O)C3CCCCN3C(=O)c3ccoc3)cc2)n1 (stereo not drawn)	36*	-7	0	-16	-1
C[C@H](NC(=O)C[C@H]1CC[C@H](NC(=O)CN2CCOCC2)[C@H](CO)O1)c1ccccc1	?	-1	0	-14	1
COc1ccc2c3c([nH]c2c1)[C@@H](CO)N(S(C)(=O)=O)CC31CCN(Cc2cccc(F)c2)CC1	-31	nt	nt	nt	27*
COc1ccc(C2CC(c3ccccc3)=NN2S(=O)(=O)c2ccccc2)c(OC)c1 (stereo not drawn)	22*	1	0	-10	-13
SMILES	DENV2 CPE	ERAP1 inh	FGF22 binding	RAD52 inh	MLL AF4-AF9 inh
CCC(C)[C@H]1COCCS(=O)(=O)N1Cc1ccc(Br)cc1 (stereo partly drawn)	100*	-4	0	-4	1
C[C@H]1CCCCO[C@H](CN(C)C(=O)Nc2ccc(F)cc2)[C@@H](C)CN([C@@H](C)CO)C(=O)c2cc(NS(=O)(=O)c3ccc(F)cc3)ccc2O1	27*	nt	0	nt	nt
COc1ccc2nc(C)cc(N3CCC(C(N)=O)CC3)c2c1	-1	3	43*	-7	-3
Cc1noc(C)c1NC(=O)N(C)C[C@H]1Oc2c(NC(=O)c3ccc(-c4nccs4)cc3)cccc2C(=O)N([C@@H](C)CO)C[C@H]1C	24*	0	-1	2	-2
CO[C@@H]1CN(C)C(=O)c2ccc(NS(C)(=O)=O)cc2OC[C@@H](C)N(CC2CC2)C[C@H]1C	1	-5	0	-5	0
O=C(CCC(=O)NNc1nc2ccccc2c2nc(-c3ccccc3)nn12)NCCCN1CCOCC1	3	0	0	23	-1
Cc1ccc(NCc2ccc(O)c3ncccc23)cc1	0	1	42	-5	2
C[C@H]1CN([C@@H](C)CO)C(=O)c2cc(-c3ccncc3)cnc2O[C@@H]1CN(C)S(=O)(=O)c1ccc(F)cc1	0	-3	0	10	-2
COc1ccc(S(=O)(=O)N[C@@H]2C=C[C@@H](CC(=O)N3CCN(c4ccccc4)CC3)O[C@H]2CO)cc1	nt	0	0	-31	0
COc1ccc(C2(C)NC(=O)N(CC(=O)c3cc(C)n(C4CC4)c3C)C2=O)cc1 (stereo not drawn)	37*	0	0	-20	0
CCCNC(=O)N[C@H]1CC[C@@H](CCNS(=O)(=O)c2cccc(F)c2)O[C@@H]1CO	-6	4	0	-6	-1
C[C@@H]1CN([C@H](C)CO)C(=O)c2cc(NS(=O)(=O)c3cccs3)ccc2O[C@@H](C)CCCCO[C@@H]1CN(C)C(=O)CCC(F)(F)F	31*	nt	0	nt	nt
CC(C)NC(=O)Nc1ccc2c(c1)C(=O)N([C@H](C)CO)C[C@H](C)[C@H](CN(C)CC1CC1)OCCCC[C@@H](C)O2	107*	2	0	-2	0
O=C(C[C@H]1C=C[C@@H](NC(=O)CC2CC2)[C@H](CO)O1)NCc1ccccc1	2	0	nt	7	-3
Cc1ccnc(NC2CCCCC2)c1	19	-1	44*	1	0

Assay outcomes (PubChem)
